Pol eta inh-1: inhibitors of human DNA polymerase eta; Q9Y253; recombinant Pol eta, fluorescent DNA replication assay; Potency, µM (titrated, usually from 114 µM), for inactives: top-dose activity change, negative = inhibition, hits mostly inhibitors; actives 1.2% (n = 390,000); note: % is set by controls: 0 for no effect and ±100 for the full control effect
Target sequence (Q9Y253 whole entry, looked up): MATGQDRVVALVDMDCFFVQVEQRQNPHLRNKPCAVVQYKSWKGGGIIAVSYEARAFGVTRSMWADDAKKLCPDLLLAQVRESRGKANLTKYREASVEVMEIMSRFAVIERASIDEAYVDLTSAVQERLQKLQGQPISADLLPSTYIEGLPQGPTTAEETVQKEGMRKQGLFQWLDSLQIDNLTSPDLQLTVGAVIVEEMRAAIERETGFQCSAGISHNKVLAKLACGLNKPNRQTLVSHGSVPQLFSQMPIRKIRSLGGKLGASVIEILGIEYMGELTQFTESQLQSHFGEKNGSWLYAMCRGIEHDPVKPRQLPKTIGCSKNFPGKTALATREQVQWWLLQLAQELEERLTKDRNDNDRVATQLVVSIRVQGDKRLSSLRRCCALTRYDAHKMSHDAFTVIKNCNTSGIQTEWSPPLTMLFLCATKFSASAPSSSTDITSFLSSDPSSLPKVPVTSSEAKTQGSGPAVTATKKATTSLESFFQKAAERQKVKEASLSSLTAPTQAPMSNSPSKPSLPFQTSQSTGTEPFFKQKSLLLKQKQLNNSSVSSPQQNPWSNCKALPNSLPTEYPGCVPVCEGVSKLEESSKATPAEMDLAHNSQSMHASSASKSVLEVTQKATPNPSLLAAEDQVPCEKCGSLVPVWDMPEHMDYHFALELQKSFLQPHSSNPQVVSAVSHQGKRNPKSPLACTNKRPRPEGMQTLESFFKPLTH
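Pol eta at 10 nM preincubated with compounds 15 min at room temperature; reaction started with fluorescent substrate (50 nM final) and read kinetically at 0 and 10 min.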
Pol kappa inh-1: DNA polymerase kappa (human) inhibition; Q9UBT6; purified Pol kappa, fluorescent DNA synthesis assay, 10 min; Potency, µM (titrated, usually from 107 µM), without a hit: top-dose activity, negative = inhibition, usual class: inhibitors; actives 0.53% (n = 400,000); note: % is set by controls: 0 for no effect and ±100 for the full control effect
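Readout: fluorescence, taken kinetically at 0 and 10 min. Conditions: 10 nM Pol kappa, 15 min RT compound preincubation, 50 nM substrate final. Controls: enzyme-free buffer wells.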
POLI inh: inhibitors of human DNA polymerase iota; Q9UNA4; Pol iota fluorescent replication assay, 10 min; Potency, µM (series often up to 115 µM), without a hit: top-dose activity, negative = inhibition, usual class: inhibitors; actives 1% (n = 390,000); AID 588590
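Pol iota at 10 nM preincubated 15 min with compounds at room temperature; reaction started with fluorescent substrate, 50 nM final. Fluorescence read kinetically at 0 and 10 min; buffer-only wells as negative control.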
WRN inhibitor: inhibitors of human WRN helicase | WRN helicase unwinding, fluorescent forked duplex, kinetic | actives 0.46% (n = 360,000) | AID 651768 | Q14191 | Potency, µM (doses to about 114 µM), for inactives: at the highest dose activity change, negative = inhibition, hits mostly inhibitors; note: % is set by controls: 0 for no effect and ±100 for the full control effect; nearly all actives have a fitted effect of over 55% in size
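Kinetic fluorescence helicase assay: unwinding of a quenched forked DNA duplex (100 nM final) with 2 mM ATP final raises red fluorescence (525/598 nm). Compounds sat 15 min at room temperature with 20 nM WRN beforehand.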
Pol beta inh: blocks human DNA polymerase beta activity. P06746. Pol beta primer extension/strand displacement, fluorescence kinetic. Potency, µM (titrated, usually from 114 µM), for the others: at the top dose activity change, negative = inhibition, most hits filed as inhibitors. actives 1.3% (n = 340,000). AID 485314; note: % is set by controls: 0 for no effect and ±100 for the full control effect
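Kinetic readout of DNA synthesis with strand displacement by Pol beta. Compound and 10 nM enzyme sit 15 min at room temperature; 50 nM substrate starts the reaction, read immediately and at 10 min.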
FEN1 inh-1: human FEN1 inhibition; P39748; Recombinant FEN1 flap cleavage, fluorescence, 15 min; Potency, µM (series often up to 114 µM), inactives show at the top dose activity change, negative = inhibition, most hits filed as inhibitors; actives 0.35% (n = 390,000); AID 588795; note: % is set by controls: 0 for no effect and ±100 for the full control effect; nearly all actives have a fitted effect of over 65% in size
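FEN1 at 10 nM preincubated with compounds 15 min at room temperature, then flap DNA substrate added at 50 nM final. Signal read at 0 and 15 min; concentration-response fitted with four-parameter Hill equation.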
Pol iota confirm: Confirm cherry-picked inhibitors of human polymerase iota | Potency, µM, usual class: inhibitors | actives 77% (n = 1,500) | AID 720496 | shares compounds with Pol kappa inh-1 | Pol iota primer extension, TAMRA/BHQ fluorescence
Pol kappa inh-2: Pol kappa (human) inhibition, cherry-pick confirmation; shares compounds with Pol eta inh-1; purified Pol-kappa, fluorescent strand-displacement substrate; Potency, µM, hits mostly inhibitors; actives 76% (n = 920); AID 720501
Pol eta inh-2: Pol eta (human) inhibition, cherry-pick confirmation | AID 720502 | actives 64% (n = 2,600) | Pol eta primer extension, TAMRA/BHQ fluorescence, 10 min | shares compounds with Pol eta inh-1 | Potency, µM, most hits filed as inhibitors
FEN1 inh-2: FEN1 inhibition, cherry-pick retest. shares compounds with FEN1 inh-1. FEN1 flap cleavage, TAMRA/BHQ2 fluorogenic DNA substrate. Potency, µM, actives largely listed as inhibitors. actives 79% (n = 880); note: nearly all actives have a fitted effect of over 60% in size
Numbers without * were called inactive; u = inconclusive; x = no result shown; [ ] = remark or other dose. Shown are actives, neighbours in structure and some others; about 2.4% of the full set was active somewhere. Calls come from the whole dose curve; as a rule, active = well fitted curve in the direction sought with a large enough effect; inconclusive = small, poorly fitted or top-dose-only effect, or another doubt; inactive = no such curve, though single readings can be large; an effect the other way counts as inactive or inconclusive. Potency is the fitted concentration of half-maximal effect.

SMILES	Pol eta inh-1	Pol kappa inh-1	POLI inh	WRN inhibitor	Pol beta inh	FEN1 inh-1	Pol iota confirm	Pol eta inh-2	FEN1 inh-2	others
C1=Cc2ccccc2/C1=C\c1ccc(/C=C2\C=Cc3ccccc32)cc1	x	-12%	-2%	x	x	14%	x	x	x
N#Cc1c(SCC(=O)Nc2nc3ccc(Br)cc3s2)sc2c(O)cc(=O)[nH]c12	11µM*	32µM*	6.3µM*	u	35µM*	28µM*	67*	15*	u	Pol kappa inh-2=8.4*
Cc1ccc(-c2nc3cc(Cl)ccc3o2)cc1NC(=O)COc1ccccc1C	x	u	u	x	x	-26%	x	x	x
CCN(C(=O)c1coc(=O)c2ccccc12)c1ccccc1C	-17%	-12%	0%	x	55%	4%	x	x	x
CSCC[C@H](NC(=O)[C@H](CC(C)C)NC(=O)CNC(=O)[C@H](Cc1ccccc1)N(C)C(=O)[C@H](Cc1ccccc1)NC(=O)[C@H](CC(=O)O)NC(=O)[C@@H](N)CC(=O)O)C(N)=O	x	10%[60.1 µM]	x	x	x	x	x	x	x
O=C(CN1C(=O)N/C(=C\c2cccn2-c2cccc(C(=O)O)c2)C1=O)Nc1ccc(Cl)cc1	x	x	x	x	x	x	60*	u	60*
Nc1ccc2c(c1Cl)C(=O)c1ccc(N)c(Cl)c1C2=O	8.9µM*	u	u	-27%[11.6 µM]	2µM*	u	17*	43*	u
Cc1ccc(Cl)cc1N1CCN(S(=O)(=O)c2cn(C)c(C)n2)CC1	-4%	-4%[60.1 µM]	-10%	x	-13%	-2%	x	x	x
CCCCN(C)C1=CC2=CC(=C(C#N)C#N)CCC2CC1 (stereo not drawn)	u	-27%	u	u	-2%	22µM*	75*	76*	76*	Pol kappa inh-2=u
N=C1/C(=C\c2ccc(-c3ccc(C(=O)O)cc3)o2)C(=O)N=C2SC=C(c3ccccc3)N12	3.5µM*	50µM*	u	-24%[11.6 µM]	u	50µM*	38*	27*	u
CN(c1ccccc1)c1ccc(/C=C(/CCC(=O)O)c2nc3ccccc3s2)cc1[N+](=O)[O-]	20µM*	32µM*	18µM*	u	x	50µM*	47*	67*	67*
CC(=O)Nc1ccc(SCC(c2ccccc2)N2CCN(C)CCC2=O)cc1 (stereo not drawn)	x	-16%	35%	x	x	-3%	x	x	x
O=C1c2ccc3c4c(ccc(c24)C(=O)N1NC(=O)C(F)(F)F)CC3	79µM*	18µM*	22µM*	u	-1%	56µM*	42*	17*	60*
COc1ccc(C(=O)N2CCC3(CC2)CN(C(=O)Nc2cccc(C#N)c2)C3)cc1	x	-10%[60.1 µM]	x	x	x	x	x	x	x
CCN(CC)C(=O)c1cccc(NC(=O)CCc2nc3sc4c(c3c(=O)[nH]2)CCCC4)c1	-7%	-8%	u	u	x	4%	x	x	x
C=C[C@@]1(C)CC(=O)[C@@]2(O)[C@@]3(C)[C@@H](O)CCC(C)(C)[C@@H]3[C@H](O)[C@H](OC(C)=O)[C@@]2(C)O1	x	-15%[19.4 µM]	x	x	x	x	x	x	x
CCc1ccc2nc3nc(C)cc(C)c3c(N)c2c1	2%	-10%	u	22%[57.1 µM]	u	u	x	x	u

Screening data from PubChem BioAssay.
